# Records with an inconclusive call do not appear. The source made the active and inactive calls. Rule for the calls: active = hit-call score of the fitted dose curve at least 0.9, where 1 is the maximum; inconclusive = response in the unintended direction; inactive = score below 0.9.
# Biological target: Voltage-dependent N-type calcium channel subunit alpha-1B (Rattus norvegicus) (UniProt Q02294)
# Test: NVS_IC_rCaChN: NovaScreen (NVS) Ion Channel Assay for rat Calcium Channel, Type N (CaChN) (AID 2283317)
row,Compound,outcome
1,CC(=O)OCCC(C)C,inactive
2,CCCOc1ccc(S(=O)(=O)N2CCN(CC)CC2)cc1-c1nc2c(CC)n(Cc3ccccn3)nc2c(=O)[nH]1,inactive
3,COC(=O)CSc1cc(N=c2sc(=O)n3n2CCCC3)c(F)cc1Cl,inactive
4,CCCCCCCCCCCCCCCS(=O)(=O)Oc1ccccc1,inactive
5,CNCc1ccc(NC(=O)c2c[nH]c3c2C(=O)CCC3)cc1,inactive

# Biological target: bovine Gamma-Aminobutyric Acid Type A Receptor BDZ, alpha 1 site (GABARa1), GABRA1 (gene 780973) (UniProt P08219)
# Sequence (P08219 whole entry, looked up): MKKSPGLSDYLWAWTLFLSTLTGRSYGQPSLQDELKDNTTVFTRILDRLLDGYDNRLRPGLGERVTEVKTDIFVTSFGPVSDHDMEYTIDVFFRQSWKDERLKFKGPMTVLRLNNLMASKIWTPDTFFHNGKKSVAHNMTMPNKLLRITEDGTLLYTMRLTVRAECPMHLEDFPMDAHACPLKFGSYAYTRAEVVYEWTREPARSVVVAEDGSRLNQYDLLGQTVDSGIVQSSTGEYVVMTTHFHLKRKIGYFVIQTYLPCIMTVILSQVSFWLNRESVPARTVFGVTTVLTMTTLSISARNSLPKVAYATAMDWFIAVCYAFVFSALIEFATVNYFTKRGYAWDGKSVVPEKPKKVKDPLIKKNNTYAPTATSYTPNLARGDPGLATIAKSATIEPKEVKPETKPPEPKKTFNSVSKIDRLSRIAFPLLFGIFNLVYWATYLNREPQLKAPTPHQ
# Test: NVS_LGIC_bGABARa1: NovaScreen (NVS) Ligand-Gated Ion Channel Assay for bovine Gamma-Aminobutyric Acid Type A Receptor BDZ, alpha 1 site (GABARa1) (AID 2283321)
# Summary of the method: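 Radioligand competition binding on bovine cortical membranes, 0.75 h, filter-based scintillation counting. Primary single concentration 25 uM in duplicate; actives rerun in concentration-response to 50 uM max. Loss of signal fitted versus DMSO.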
Compound,outcome,AC50
CCOc1ccc2[nH]cc(C(=O)NCc3ccccc3)c(=O)c2n1,inactive,
Clc1cc(Cl)c(Cl)cc1Cl,inactive,
NC(=O)N1c2ccccc2C=Cc2ccccc21,inactive,
COC(=O)CSc1cc(N=c2sc(=O)n3n2CCCC3)c(F)cc1Cl,inactive,
COCc1nnc(-c2ccc[n+]([O-])c2)n1-c1c(Cl)c(Cl)cc2[nH]c(=O)c(=O)[nH]c12,inactive,
C#C[C@]1(O)CC[C@H]2[C@@H]3CCC4=CC(=O)CC[C@@H]4[C@H]3CC[C@@]21CC,,2230 nM (active)
CCCCc1ccc2c(n1)[C@@H](c1ccc(OC)cc1C[C@H](C)C(=O)O)[C@H](C(=O)O)[C@H]2c1ccc2c(c1)OCO2,inactive,
C1=CCCC=CCCC=CCC1,inactive,
CNCc1ccc(NC(=O)c2c[nH]c3c2C(=O)CCC3)cc1,,62.6 nM (active)
Cn1cnc([N+](=O)[O-])c1Sc1ncnc2nc[nH]c12,inactive,

# Biological target: rat Oxytocin Receptor (OXT), Oxtr (gene 25342) (UniProt P70536)
# Sequence (P70536 whole entry, looked up): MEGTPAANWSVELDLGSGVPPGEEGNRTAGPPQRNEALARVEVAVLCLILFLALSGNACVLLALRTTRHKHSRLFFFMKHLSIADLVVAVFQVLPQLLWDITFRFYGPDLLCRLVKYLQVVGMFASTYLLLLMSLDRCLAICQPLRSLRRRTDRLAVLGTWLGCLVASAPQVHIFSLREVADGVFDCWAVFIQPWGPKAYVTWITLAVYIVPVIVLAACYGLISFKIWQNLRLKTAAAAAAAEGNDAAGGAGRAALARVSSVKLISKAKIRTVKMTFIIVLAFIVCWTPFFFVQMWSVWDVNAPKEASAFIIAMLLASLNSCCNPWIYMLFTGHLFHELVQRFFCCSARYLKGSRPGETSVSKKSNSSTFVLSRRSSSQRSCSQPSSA
# Test: NVS_GPCR_rOXT: NovaScreen (NVS) G Protein-Coupled Receptor Assay for rat Oxytocin Receptor (OXT) (AID 2283330)
# Summary of the method: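 Radioligand displacement on rat uterine membranes, 1 h incubation, filter-based scintillation counting. Chemicals were screened in duplicate at 25 uM, and those passing threshold were retested in concentration-response up to 50 uM. Loss of binding was fitted versus DMSO.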
row,Compound,outcome
1,CCCN(CCC)c1c([N+](=O)[O-])cc(C(F)(F)F)c(N)c1[N+](=O)[O-],inactive
2,NC(N)=O,inactive
3,O=C1OC(=O)C2C3C=CC(C3)C12 (configuration not stated),inactive
4,CCCCOC(=O)CCCCCCCCC(=O)OCCCC,inactive
5,CCOC(=O)COc1ccc2c(c1)CC(NCC(O)c1cccc(Cl)c1)CC2 (configuration not stated),inactive

# Biological target: rat Gamma-Aminobutyric Acid Type A Receptor BDZ, alpha 6 site (GABARa6), Gabra6 (gene 29708) (UniProt P30191)
# Sequence (P30191 whole entry, looked up): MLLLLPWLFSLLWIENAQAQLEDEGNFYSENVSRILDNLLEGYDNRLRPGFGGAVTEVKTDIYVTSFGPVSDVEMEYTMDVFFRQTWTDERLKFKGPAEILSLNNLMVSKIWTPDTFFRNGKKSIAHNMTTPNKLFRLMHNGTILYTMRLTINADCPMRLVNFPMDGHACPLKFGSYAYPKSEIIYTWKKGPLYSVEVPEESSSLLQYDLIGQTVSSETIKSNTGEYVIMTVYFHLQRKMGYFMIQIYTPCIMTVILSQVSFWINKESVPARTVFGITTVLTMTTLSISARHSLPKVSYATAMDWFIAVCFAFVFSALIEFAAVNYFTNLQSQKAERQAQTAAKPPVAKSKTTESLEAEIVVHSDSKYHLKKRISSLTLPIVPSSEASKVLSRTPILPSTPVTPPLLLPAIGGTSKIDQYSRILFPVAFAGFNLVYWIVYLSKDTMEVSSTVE
# Test: NVS_LGIC_rGABARa6: NovaScreen (NVS) Ligand-Gated Ion Channel Assay for rat Gamma-Aminobutyric Acid Type A Receptor BDZ, alpha 6 site (GABARa6) (AID 2283339)
# Summary of the method: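 Rat cerebellar membranes; radioligand binding, filtration and scintillation counting, read 1 h after dosing. Single-concentration duplicate screen at 25 uM, then concentration-response up to 50 uM for actives; loss of signal fitted versus DMSO baseline.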
Compound,AC50,outcome
CCOc1ccc2[nH]cc(C(=O)NCc3ccccc3)c(=O)c2n1,215 nM (active),
Cc1cccc(C)c1[N+](=O)[O-],,inactive
NC(=O)N1c2ccccc2C=Cc2ccccc21,,inactive
COc1ccc(OC)c(N=Nc2c(O)ccc3ccccc23)c1,,inactive
CS(=O)(=O)c1ccc(C2=C(c3ccccc3)C(=O)OC2)cc1,,inactive
Cc1ccc(C(C)C)c(O)c1,,inactive
O=c1n(CC2CO2)c(=O)n(CC2CO2)c(=O)n1CC1CO1 (configuration not stated),,inactive

# From PubChem BioAssay (EPA / NIEHS)
